A selection: hits, their analogues and other compounds. The true share with any hit is near 0.75%.
Sa RN4220 lethal = kills Staphylococcus aureus RN4220; S. aureus RN4220 growth, OD600, 16 h; inhibition, % (test concentration not listed); 330,000 tested, 0.33% active; in the data active means inhibition above about 85%
BioA inh-1 = inhibitors of Mycobacterium tuberculosis BioA enzyme. purified M. tuberculosis BioA enzyme, plate reader. inhibition, % at 9.99 µM. 360,000 tested, 0.096% active; in the data active means inhibition above about 40%
Mtb hypoxia inh = reduces hypoxia-regulated biosensor signal in M. tuberculosis. M. tuberculosis hypoxia-regulated fluorescent reporter, fluorescence. fluorescence inhibition, % (no concentration beside the values). 300,000 tested, 0.1% active; in the data active means fluorescence inhibition mostly above about 23%, no sharp cut-off; inactive means mostly below about 17%
TcdB inh = TcdB glycohydrolase inhibition | P18177 | TcdB glycohydrolase enzymatic assay, plate reader | inhibition, % at 9.99 µM | 350,000 tested, 0.24% active | AID 652162; in the data active means inhibition above about 10%
Y pestis TopoI = inhibitors of Yersinia pestis topoisomerase I. Y. pestis Topo-I cleavage product accumulation, plate reader. activity, % at 10 µM. 360,000 tested, 0.064% active. AID 504884; in the data active means activity above about 50%, passing the limit was not always enough
Sa ugtP lethal = kills S. aureus RN4220 lacking UgtP. S. aureus RN4220 ugtP deletion, OD600 growth, 16 h. growth inhibition, % (no concentration beside the values). 330,000 tested, 0.54% active. AID 1259309; in the data active means growth inhibition above about 68%
BioA inh-2 = inhibitors of Mycobacterium tuberculosis BioA enzyme; shares compounds with BioA inh-1; purified BioA enzyme, plate reader, dose response; max activity, %; 310 tested, under 10 active; AID 651679;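 further: top concentration of the dilution series was 10 µM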
Target sequence (P9WQ81 whole entry, looked up): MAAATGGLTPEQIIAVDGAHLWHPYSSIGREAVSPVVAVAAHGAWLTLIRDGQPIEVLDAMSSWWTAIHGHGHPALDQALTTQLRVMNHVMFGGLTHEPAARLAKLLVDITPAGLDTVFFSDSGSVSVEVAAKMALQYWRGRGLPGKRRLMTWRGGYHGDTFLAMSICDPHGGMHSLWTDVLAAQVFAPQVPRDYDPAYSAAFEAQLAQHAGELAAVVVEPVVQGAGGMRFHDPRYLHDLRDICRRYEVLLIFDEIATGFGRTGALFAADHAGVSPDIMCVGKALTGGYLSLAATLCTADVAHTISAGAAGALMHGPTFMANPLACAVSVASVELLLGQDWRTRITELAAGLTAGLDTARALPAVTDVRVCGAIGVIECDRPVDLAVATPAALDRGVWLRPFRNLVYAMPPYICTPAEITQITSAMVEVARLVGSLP
HepG2 tox 2 = HepG2 viability loss. 310 tested, under 10 active. max activity, %. HepG2 cytotoxicity, plate reader. shares compounds with BioA inh-1
3T3 cytotox 5 = NIH3T3 viability loss | NIH3T3 cytotoxicity, plate reader | 310 tested, under 10 active | shares compounds with BioA inh-1 | activity change, negative = cytotoxicity, % at 26 µM
Large screens that a line does not name were inactive (follow-up assays come after a bar, where shown). Unless noted, how the calls were made is not given here.

O=C(C[C@@H]1C[C@@H]2c3cc(NC(=O)c4cccnc4)ccc3O[C@@H]2[C@@H](CO)O1)NCCc1ccccc1	BioA inh-1 41 (no result: Sa RN4220 lethal, Mtb hypoxia inh, Y pestis TopoI, Sa ugtP lethal) | BioA inh-2 inactive | HepG2 tox 2 inactive | 3T3 cytotox 5 inactive
CC(=O)c1ccc(C(=O)N2CCCC(CO)(Cc3ccccc3C)C2)s1 (centres undefined)	BioA inh-1 54 | BioA inh-2 inactive | HepG2 tox 2 inactive | 3T3 cytotox 5 inactive
CC1=CC2=NC(=O)/C(=C\c3cc(C)n(-c4ccccc4)c3C)C(=N)N2O1	none
CC1=CC2=NC(=O)/C(=C\c3cc(C)n(-c4ccccc4F)c3C)C(=N)N2O1	BioA inh-1 41 | BioA inh-2 inactive | HepG2 tox 2 inactive | 3T3 cytotox 5 inactive
CCCN(CCC)CCCNC(=O)c1cn(CCOC)c(=O)c2c1c1ccccc1n2C	none (no result: TcdB inh)
COc1cccc(NC(=O)N2C[C@H](O)COC[C@@H]3O[C@@H](CC(=O)N(C)C)CC[C@H]32)c1	BioA inh-1 99 (no result: Sa RN4220 lethal, Mtb hypoxia inh, Y pestis TopoI, Sa ugtP lethal) | BioA inh-2 inactive | HepG2 tox 2 inactive | 3T3 cytotox 5 inactive
C=CCn1c(COc2ccccc2F)nnc1SCCN1C(=O)c2ccccc2C1=O	BioA inh-1 44 (no result: TcdB inh) | BioA inh-2 inactive | HepG2 tox 2 inactive | 3T3 cytotox 5 inactive
COCC(=O)N1CC[C@@H]2[C@@H](CO)N(C)c3ccc(-c4ccc(F)cc4)cc3[C@@H]21	BioA inh-1 61 (no result: Sa RN4220 lethal, Mtb hypoxia inh, TcdB inh, Y pestis TopoI, Sa ugtP lethal) | BioA inh-2 inactive | HepG2 tox 2 inactive | 3T3 cytotox 5 inactive
COc1ccc(-c2nc3c4c(ncn3n2)-c2ccccc2CC42CCCC2)cc1	none (no result: Sa RN4220 lethal, Mtb hypoxia inh, Sa ugtP lethal)
CCOc1ccc2nc(SCC(=O)N3c4ccccc4Sc4ccccc43)sc2c1	none (no result: BioA inh-1, TcdB inh)
Cc1ccc(-c2nn(CCC(=O)Nc3cccnc3)c(=O)c3ccccc23)cc1	BioA inh-1 89 | BioA inh-2 inactive | HepG2 tox 2 inactive | 3T3 cytotox 5 inactive
CCOC(=O)C1Oc2ccccc2C(c2ccc(OC)cc2)=C1C(=O)OC (centres undefined)	none
Cc1ccc2nc(C(Cl)(Cl)Cl)nc(NN=Cc3ccncc3)c2c1	none (no result: BioA inh-1, TcdB inh, Y pestis TopoI)
CN1c2ccc(-c3cccc(F)c3)cc2[C@H]2[C@H](CCN2C(=O)C2CC2)[C@H]1CO	BioA inh-1 41 (no result: Sa RN4220 lethal, Mtb hypoxia inh, Y pestis TopoI, Sa ugtP lethal) | BioA inh-2 inactive | HepG2 tox 2 inactive | 3T3 cytotox 5 inactive
COC(=O)C[C@@H]1C[C@@H]2c3cc(NC(=O)c4cccnc4)ccc3O[C@@H]2[C@@H](CO)O1	BioA inh-1 51 (no result: Sa RN4220 lethal, Mtb hypoxia inh, Y pestis TopoI, Sa ugtP lethal) | BioA inh-2 inactive | HepG2 tox 2 inactive | 3T3 cytotox 5 inactive
O=C(Nc1ccc(N2CCN(c3ccc(O)cc3)CC2)cc1)Oc1ccccc1	none
Cc1cccc(C2c3[nH]c4ccccc4c3CCN2C(=O)CN2CCOC2=O)n1 (centres undefined)	BioA inh-1 52 | BioA inh-2 inactive | HepG2 tox 2 inactive | 3T3 cytotox 5 inactive
CCC(=O)N1CC[C@@H]2[C@@H](CO)N(C)c3ccc(-c4cccc(F)c4)cc3[C@@H]21	BioA inh-1 68 (no result: Sa RN4220 lethal, Mtb hypoxia inh, TcdB inh, Y pestis TopoI, Sa ugtP lethal) | BioA inh-2 inactive | HepG2 tox 2 inactive | 3T3 cytotox 5 inactive
CNC(=O)C[C@@H]1CC[C@H]2[C@@H](COC[C@H](O)CN2C(=O)Nc2ccc(Cl)c(Cl)c2)O1	none (no result: Sa RN4220 lethal, Mtb hypoxia inh, Y pestis TopoI, Sa ugtP lethal)
Cc1onc(-c2ccc(Cl)cc2Cl)c1-c1csc(NN=Cc2ccccc2)n1	none (no result: BioA inh-1, TcdB inh, Y pestis TopoI)
CNC(=O)C[C@H]1CC[C@@H]2[C@H](COC[C@@H](O)CN2C(=O)Nc2ccc(Cl)c(Cl)c2)O1	BioA inh-1 83 (no result: Sa RN4220 lethal, Mtb hypoxia inh, Y pestis TopoI, Sa ugtP lethal) | BioA inh-2 inactive | HepG2 tox 2 inactive | 3T3 cytotox 5 inactive
O=C(O)COc1ccc(C=NNc2nc(Nc3ccccc3)nc(N3CCCCC3)n2)cc1	none (no result: BioA inh-1, TcdB inh, Y pestis TopoI)
CN1c2ccc(-c3cccc(F)c3)cc2[C@H]2[C@H](CCN2C(=O)c2ccncc2)[C@@H]1CO	BioA inh-1 69 (no result: Sa RN4220 lethal, Mtb hypoxia inh, TcdB inh, Y pestis TopoI, Sa ugtP lethal) | BioA inh-2 inactive | HepG2 tox 2 inactive | 3T3 cytotox 5 inactive
CCOC(=O)CN1C(=O)NC(c2ccccc2)C(C(=O)OC)=C1C (centres undefined)	none (no result: BioA inh-1, TcdB inh, Y pestis TopoI)

Source: PubChem
